Measurements from PubChem BioAssay (NCATS).
Records with an inconclusive call do not appear. A number with no mark means an inactive call. Active and inactive are the calls of the source. The call rests on the fitted dose curve; in most records, active means well fitted cell-killing curve with a large enough effect; inconclusive means small, poorly fitted or top-dose-only effect, or effect the other way; inactive means no such curve, though single readings can be large or run the other way.

Experiment: Quantitative High-Throughput drug screen in 47 multiple myeloma cell lines against the NCATS MIPE library collection: XG6_PLB cell viability assay (AID 1919865); further: nearly all actives have a fitted effect of over 40% in size;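 on viability (% of control): 100% = DMSO-only wells and 0% = media-only wells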
Conditions: XG6 myeloma viability, CellTiter-Glo ATP luminescence, 48 h; series mostly up to 45.8 µM; viability (% of control): at the top concentration
Method in brief: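 ATP-based luminescence (CellTiter-Glo, 5 min RT incubation) quantified surviving cells following two days' treatment with MIPE 4.0 agents at 37 °C, 5% CO2.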
Potency means the concentration at half of the fitted maximal effect.

Row | SMILES | Potency | viability (% of control)
1 | Clc1ccc(CCC(Cn2ccnc2)Sc2c(Cl)cccc2Cl)cc1 (configuration not stated) | 23.5 µM (active) | 
2 | N[C@H](CSC(c1ccccc1)(c1ccccc1)c1ccccc1)C(=O)O | 6.62 µM (active) | 
3 | CC[C@H]1OC(=O)[C@H](C)C(=O)[C@H](C)[C@@H](O[C@H]2O[C@H](C)C[C@H](N(C)C)[C@@H]2O)[C@](C)(OC)C[C@@H](C)C(=O)[C@H](C)[C@H]2N(CCCCn3cnc(-c4cccnc4)c3)C(=O)O[C@]12C | 4.69 µM (active) | 
4 | C=CCc1ccc(O)c(-c2ccc(O)c(CC=C)c2)c1 | 14.8 µM (active) | 
5 | COc1cccc2c1CCCC2CCCN1CCN(C2CCCCC2)CC1 (configuration not stated) | 23.5 µM (active) | 
6 | CC(=O)O[C@]1(C(C)=O)CC[C@@H]2[C@@H]3C[C@H](C)C4=CC(=O)CC[C@]4(C)[C@H]3CC[C@@]21C | 23.5 µM (active) | 
7 | CC=C(C)C(=O)O[C@H]1C(C)=C[C@]23C(=O)[C@@H](C=C(CO)[C@@H](O)[C@]12O)[C@H]1[C@@H](C[C@H]3C)C1(C)C | 3.72 µM (active) | 
8 | C=C1C(=O)OC(CCCCCCCC)C1C(=O)O (configuration not stated) | 20.9 µM (active) | 
9 | O=C1NC(=O)C(=Cc2ccc(-c3ccc(F)cc3)o2)S1 | 18.7 µM (active) | 
10 | COc1ncc(-c2ccc3nccc(-c4ccnnc4)c3c2)cc1NS(=O)(=O)c1ccc(F)cc1F | 0.0187 µM (active) | 
11 | CCNc1cc(NC2CCC(O)CC2)nc(Nc2ccc3c(ccn3Cc3ccccc3)c2)n1 (configuration not stated) | 20.9 µM (active) | 
12 | CC(C)(C)c1cc(C(=O)O)c(NC(=O)Nc2ccc3[nH]ncc3c2)s1 |  | 124%
13 | COc1ccc(C2CC(c3ccccc3)=NN2c2ccc(S(N)(=O)=O)cc2)cc1 (configuration not stated) | 18.7 µM (active) | 
14 | COc1cc(N2CCC(N3CCN(C)CC3)CC2)ccc1Nc1ncnc(Nc2ccccc2S(=O)(=O)C(C)C)n1 | 7.43 µM (active) | 
15 | CO[C@H]1C[C@@H]2CC[C@@H](C)[C@@](O)(O2)C(=O)C(=O)N2CCCC[C@@H]2C(=O)O[C@H]([C@@H](C)C[C@@H]2CC[C@H](O)[C@H](OC)C2)CC(=O)[C@H](C)C=C(C)[C@@H](O)[C@@H](OC)C(=O)[C@H](C)C[C@H](C)C=CC=CC=C1C |  | 37.7%
16 | CC=CCC=CCCC(=O)[C@H]1O[C@@H]1C(N)=O | 18.7 µM (active) | 
17 | CC(=O)Oc1cc2c(s1)CCN(C(C(=O)C1CC1)c1ccccc1F)C2 (configuration not stated) | 2.64 µM (active) | 
